The list is not random: actives were taken first. Their share in the collection is about 12%.
Cycloheximide cs – counter-screen for Shiga toxin inhibitors: cycloheximide protein synthesis inhibition. cell reporter, cycloheximide protein synthesis inhibition counterscreen. max response, %. hit rate 12% among 300,000; in the data active = max response mostly above about 13%, no sharp cut-off; inactive = mostly below about 14%; note: read at 38.3 µM for the half of the compounds with a filed dose; 0% is about no effect
Shiga toxin inh – inhibitors of Shiga toxin in Vero cells | Vero cells, Shiga toxin protein synthesis inhibition reporter | inhibition, % at 38.7 µM | AID 2315 | hit rate 9.2% among 290,000; in the data active = inhibition mostly above about 28%, no sharp cut-off; inactive = mostly below about 43%; note: 0% is about no effect
Marburg entry inh – blocks Marburg virus binding to or entry into cells. Marburg virus pseudotyped entry inhibition, cell reporter. hit rate 1.8% among 300,000. Potency, µM (highest dose often 37.8 µM), for inactives: at the top dose activity change, negative = inhibition, hits mostly inhibitors. AID 540276; calls by dose curve; tested in HEK293 cells; note: potency is the fitted concentration of half-maximal effect; % is set by controls: 0 for no effect and ±100 for the full control effect
Lassa entry inh – blocks Lassa virus binding to or entry into cells. Potency, µM (top dose mostly 37.9 µM), inactives show top-dose activity change, negative = inhibition, most hits filed as inhibitors. AID 540256. hit rate 1.2% among 300,000. Lassa virus pseudotype entry inhibition, cell reporter; calls by dose curve; tested in HEK293 cells; note: potency is the fitted concentration of half-maximal effect; % is set by controls: 0 for no effect and ±100 for the full control effect; nearly all actives have a fitted effect of over 50% in size
* marks the source's active call; other numbers are inactive results; ? = inconclusive; · = no result shown; [ ] = dose if it differs, or a comment.

SMILES | Cycloheximide cs | Shiga toxin inh | Marburg entry inh | Lassa entry inh
CC1=NN(c2ccccc2)C(=O)C1C=Nc1ccccc1O (centres undefined) | 14 | 27* | ? | ?
Cc1cc(C(=O)COC(=O)c2ccc(N)c([N+](=O)[O-])c2)c(C)n1Cc1ccc2c(c1)OCO2 | 1 | -7 | · | ·
CCCNC(=O)C1CCC(Cn2c(=O)c3sccc3n(CC(=O)NCc3ccccc3)c2=O)CC1 (centres undefined) | · | · | · | 0%[46.1 µM]
CCc1ccc(S(=O)(=O)c2cn(Cc3ccccc3F)c3cc(OC)c(OC)cc3c2=O)cc1 | · | · | -17%[46.1 µM] | ?
Oc1cccc(C=NCc2ccccc2)c1O | -1 | -6 | -10% | 4%
Fc1ccccc1NC(=S)NN(Cc1ccccc1)c1ccccc1 | -1 | -20 | 1% | 18%
O=C(Nc1nccs1)c1ccc(N2CCOCC2)c([N+](=O)[O-])c1 | 50* | 86* | ? | -24%
Cc1ccc(C)c(N2CCN(CCCNC(=O)c3cnn(-c4ccc(F)cc4)c3C3CCN(C(=O)OC(C)(C)C)CC3)CC2)c1 | · | · | · | 7%[46.1 µM]
CCOC(=O)C1(Cc2ccccc2C)CCCN(S(=O)(=O)CC)C1 (centres undefined) | -2 | -8 | · | ·
CCOC(=O)C1=C(CC)Nc2ccccc2N=C1NC(=O)CCNC(C)=O | -1 | -23 | 3% | 2.8µM*
Cc1ccsc1C(=O)NCC(=O)OCc1ccccc1 | 30* | 61* | ? | -3%[46.1 µM]
CN(CCCCN1CCOCC1)Cc1nc(-c2ccc3c(c2)OCO3)no1 | 9.5* | 20 | ? | -3%[46.1 µM]
CC[C@H](C)[C@H](NC(=O)CN)C(=O)N[C@@H](CC(C)C)C(=O)NCC(=O)N[C@@H](Cc1ccccc1)C(=O)N[C@H](C(=O)N[C@@H](Cc1ccccc1)C(=O)N[C@H](C(=O)N[C@@H](CC(C)C)C(=O)O)[C@@H](C)O)C(C)C | -1 | -7 | · | ·
COc1cccc(CNC(=O)C2CCN(S(=O)(=O)c3c(C)noc3/C=C/c3cccs3)CC2)c1 | · | · | -4%[46.1 µM] | -3%[46.1 µM]
COC(=O)/C(=C\C(=O)c1ccccc1)Nc1cccc(C(F)(F)F)c1 | 44* | 98* | -27% | 19%
Cc1ccc(CSc2nnc(C(F)(F)F)n2Cc2ccc(F)cc2)cc1 | 16* | 21 | 30% | 5%
COc1cccc(-c2nnc(-c3ccc(C)o3)o2)c1 | 27* | 29* | -19% | ?
COC(=O)c1ccc(C(=S)N2CCOCC2)cc1 | 6 | -3 | 1% | 1%
CC(C)NC(=O)COc1ccccc1C#N | -3 | -6 | 0% | 0%
COC(=O)/C(=C/c1cccc([N+](=O)[O-])c1)NC(=O)c1ccc(OC)cc1 | 53* | 76* | 0% | ?
Cc1cccc(Nc2n[nH]c(=S)s2)c1C | -3 | -10 | -6% | 12%
COCCSc1ccccc1C(=O)Nc1ccc2c(c1)OCO2 | 15 | 14 | · | ·
O=C1CCCc2cc(S(=O)(=O)NCC3CCC(C(=O)NCc4ccccc4Cl)CC3)ccc2N1 (centres undefined) | · | · | · | 8%[46.1 µM]
C=CCNC(=S)NC(=O)c1oc2ccccc2c1C | 32 | 35 | ? | 3%[46.1 µM]
COC(=O)c1ccc(-c2noc(CN3C[C@H]4CC[C@H]3C4)n2)cc1 | 19* | 21 | · | ·
SMILES | Cycloheximide cs | Shiga toxin inh | Marburg entry inh | Lassa entry inh
O=C1C(=O)N(c2ccccn2)C(c2ccc(F)cc2)/C1=C(/O)c1ccc(Br)cc1 (centres undefined) | -4 | · | · | ·
O=C1C(Cl)=C(NCCN2CCOCC2)C(=O)c2ncccc21 | -21 | -29 | · | ·
CC(=O)Nc1nnc(-c2ccco2)o1 | 2 | 16 | -3%[46.1 µM] | 13%
CCn1cnc2cc(NC(=O)c3cccs3)ccc21 | 28* | 67* | ? | ?
CCC[C@@H]1Cc2c(sc3ncnc(N)c23)CO1 | · | · | 18% | ·
COCCN(CCOC)S(=O)(=O)c1ccc(NC(=O)c2cnccn2)cc1 | -1 | 9 | · | ·
C[C@]12C[C@@](C)(C=C1C=Cc1ccccc1)C(=O)C[C@H]2c1ccccc1 | · | · | 3%[14.2 µM] | ·
c1ccc(-c2nnc(CSc3nncs3)o2)cc1 | 46* | 63* | 26% | 18%
CCOC(=O)C(CC)/C(C)=N\NC(=O)c1ccccc1O (centres undefined) | 18* | 33* | ? | -19%
CCN(CC)S(=O)(=O)c1cccc(C(=O)Nc2ccc(Cl)cn2)c1 | 26* | 99* | ? | ?
COc1cccc(CNCCSc2nnnn2C)c1OCc1ccc(Cl)cc1 | · | · | 10µM* | -1%[46.1 µM]
COc1ccc2c(c1)CCc1c(C(=O)N3CCOCC3)noc1-2 | 31* | 74* | ? | ?
Oc1ccc(/C=N/NC(=S)Nc2cccnc2)cc1 | 48* | 81* | · | ·
COC(=O)c1ccc(-c2noc(CN(Cc3ccncc3)CC3CCCO3)n2)cc1 (centres undefined) | -4 | -11 | -19%[46.1 µM] | 6%
Nc1ccc(C(=O)NN2C(=O)[C@H](Cl)C2c2ccc(Cl)cc2)cc1 (some centres undefined) | · | · | 8.9µM* | 11µM*
Cc1ccccc1-c1nc2sc(-c3ccccc3)cc2c(=O)o1 | 2 | 19 | 0% | 6%
O=C(Nc1ccc(C(=O)N2CCCc3ccccc32)cc1)c1cccs1 | -1 | 12 | 11µM* | -27%[46.1 µM]
Cc1ccc(Cn2ncc3c(N4CCN(Cc5ccc(Cl)cc5)CC4)ncnc32)cc1 | 13 | 24 | 2.8µM* | ?
COc1ccc(-c2ccc3c(N)c(C(=O)Nc4ccc(C)cc4C)sc3n2)cc1OC | · | · | ? | -2%[46.1 µM]
Clc1ccc(Nc2nc3cccnc3s2)cc1 | 30* | 90* | -7%[46.1 µM] | 21%
Cc1ccc(CNC(=O)c2cc(S(=O)(=O)N3CCCCC3)ccc2N2CCOCC2)cc1 | · | · | -22% | ?
CCOC(=O)c1c(C)[nH]c(CCC(=O)NCc2ccccc2Cl)c1C | · | · | · | 1%[46.1 µM]
CN(C)c1ccc(C(=O)/C=C/c2ccccc2)cc1 | 44* | 105* | ? | ?
NC(=O)c1ccc(NC(=O)COC(=O)c2cc([N+](=O)[O-])ccc2N2CCOCC2)cc1 | · | · | ? | 1%
O=C(/C=C/c1ccccc1)Oc1ccc(C(=S)N2CCOCC2)cc1 | 15 | -5 | 9%[46.1 µM] | 25%
SMILES | Cycloheximide cs | Shiga toxin inh | Marburg entry inh | Lassa entry inh
COc1ccc(OC)c(C(=O)COC(=O)c2ccccc2O)c1 | 16* | 110* | 12% | 22%
Cc1ccc(Nc2nc(-c3cccnc3)nc3ccccc23)cc1 | 1 | 11 | 4µM* | ?
COc1ccc(NC(=O)C(=O)NNC(=O)c2cccs2)cc1 | 15* | 10 | ? | 1%
CCCCOc1ccc(/C=C/C(=O)NC2=Nc3ccccc3NC(C)=C2C(=O)OCC)cc1OC | 15 | 19 | 6.3µM* | 1%[46.1 µM]
CCCN(CCC)c1ccc(C2N=C(N)Nc3nc4ccccc4n32)cc1 (centres undefined) | · | · | -3%[46.1 µM] | 9%[46.1 µM]
CCn1cc(/C=N\NC(=O)Cc2ccc(Cl)cc2)cn1 | 3 | -3 | 24% | 0%
COC(=O)C1=C(C)Nc2ccc(C)cc2S1 | 24* | 47 | 1% | ·
O=C(O)c1ccc(N/N=C/c2cc3cc4c(cc3nc2Cl)OCCO4)cc1 | 12* | -2 | · | ·
Cc1ccc(S(=O)(=O)Nc2ncnc3ccccc23)cc1 | 16 | 27 | 21%[46.1 µM] | -13%
COc1ccc(CNC(=O)Cn2ncc3c([nH]c4ccccc43)c2=O)cc1 | · | · | · | -10%[46.1 µM]

Source: PubChem
